Experiment [1] is described as follows: P. berghei load reduction in hepatocytes – cell-based, HepG2, luciferase luminescence, HepG2 viability, primary screen (AID 624349; in the data active = parasite load remaining mostly below about 12%, no sharp cut-off; inactive = mostly above about 10%;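 note: 100% = mean of DMSO negative control wells on the same plate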). The following applies: P. berghei liver stage in HepG2, luciferase luminescence, concentration not given here; parasite load remaining: stronger effect = lower value; viability: measured here: HepG2 viability without parasites.
Experiment [2] can be described thus: Wnt pathway potentiators raising nuclear beta-catenin – imaging, WNT3A-conditioned medium, mouse C2C12, NPC library, primary screen (AID 1117326; in the data active = nuclear beta-catenin stimulation mostly above about 4.2%, no sharp cut-off; inactive = mostly below about 10%). The following applies: stronger effect = higher value.
The nature of experiment [3]: stimulators of insulin release from INS-1E, primary screen, cell-based, 5 mM glucose, NPC library (AID 1117329;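 active = compound raises insulin release from rat beta cells at 5 mM glucose, no numeric limit stated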). The following applies: rat INS-1E insulin secretion, at 10 µM, stronger effect = higher value.
The nature of experiment [4]: growth inhibition of GSK3B-pretreated HCT116 cells – cell-based, CellTiter-Glo, 0.2 to 20 µM (AID 1117336;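 active = compounds lowering colon cancer cell viability after pretreatment blocking the GSK3B kinase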). The following applies: HCT116 viability after GSK3B inhibitor, at 20 µM, stronger effect = higher value.
The nature of experiment [5]: inhibition of endothelial tube formation, primary screen, imaging, VEGF stimulated, CD31 staining, tube area, NPC library (AID 1117340;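 active = compound that reduces growth-factor-driven endothelial tube area in a mixed cell culture, no cutoff stated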). As to conditions: VEGF-stimulated ADSC/ECFC co-culture, at 10 µM, stronger effect = higher value.
Experiment [6] in a line: GLP1 release stimulators, primary, NCI-H716, NPC library (AID 1117341;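 active = compound raises GLP1 secretion from the human gut endocrine cells, with no numeric limit stated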). The following applies: NCI-H716 cells, at 10 µM, stronger effect = higher value.
Experiment [7] can be described thus: HCT116 colon cancer cell growth inhibition, primary screen, CellTiter-Glo luminescence, NPC library (AID 1117342;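 active = compounds that lower survival of HCT116 colon cancer cells in the luminescence readout, no numeric limit stated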). As to conditions: at 20 µM (top of the series).
The nature of experiment [8]: reduced SW480 viability measured with CellTiter-Glo, NPC library, primary (AID 1117343;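 active = compounds that lower viability of the colon cancer cells in the luminescence readout, with no numeric limit stated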). As to conditions: CellTiter-Glo luminescence; at 20 µM (top of the series).
Experiment [9] in a line: NPC library primary testing for decreased DLD-1 cell viability via CellTiter-Glo (AID 1117346;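 active = compounds that lower survival of DLD-1 colon cancer cells in the luminescence readout, no cutoff given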). As to conditions: DLD-1 viability, CellTiter-Glo luminescence; at 20 µM (top of the series).
Experiment [10] is described as follows: EMT-state selective cytotoxicity in co-culture – imaging, PC-3E GFP, TEM4-18 mCherry, primary screen (AID 1345086;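 active = compounds killing one labelled cell type while sparing the other, by normalised counts and ratio limits, not self-fluorescent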;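 for all read-outs here: cells exposed to compound for 72 h before imaging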;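 for red/green cell ratio (normalised): normalised mesenchymal count divided by normalised epithelial count so high means epithelial killing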). As to conditions: PC-3E GFP / TEM4-18 mCherry co-culture, imaging cell counts, at 1 µM; for red/green cell ratio (normalised): actives lie on both sides.
The subject of experiment [11] is Aerobactin synthetase IucA (Klebsiella pneumoniae hvKP1). Put plainly: IucA enzyme inhibition, primary screen, biochemical, Spectrum library (AID 1346200; call rule not given here;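 note: 100% = wells without compound and 0% = wells lacking enzyme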). The following applies: malachite green pyrophosphate, A620, at 8 µM, stronger effect = lower value.
Experiment [12] can be described thus: viability loss with induced miR-34 in A549 – imaging, A549 dox-inducible miR-34, nuclei and caspase counts, primary screen (AID 1347080). As to conditions: A549 miR-34 inducible, Hoechst nuclei count, 48 h.
Experiment [13] concerns the target NAD(+) hydrolase SARM1 (Homo sapiens) (UniProt Q6SZW1). Put plainly: blocking NAD cleavage by SARM1 SAM-TIR – cell lysate, NAD-Glo luminescence (AID 1508614;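 active = compound whose remaining NAD level is above about 45 nM, limit read from the data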;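 note: higher remaining NAD means stronger inhibition of SARM1 NADase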). The following applies: SAM-TIR HEK293T lysate NADase, at 1 µM, stronger effect = higher value.
The target of experiment [14] is Mitogen-activated protein kinase 7 (Homo sapiens) (UniProt Q13164). Put plainly: Gal4-ERK5 driven luciferase induction – cell-based, HTS, primary screen (AID 1508626;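 active = luciferase signal above three times the same-plate solvent-only control wells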;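 note: luciferase driven by Gal4-ERK5 fusion binding five Gal4 sites before minimal TATA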). The following applies: HeLa Gal4-ERK5 transactivation, 18 h, at 5 µM, stronger effect = higher value.
Mitogen-activated protein kinase 7 (Homo sapiens), sequence (Q13164 whole entry, looked up, the tested form may be a part): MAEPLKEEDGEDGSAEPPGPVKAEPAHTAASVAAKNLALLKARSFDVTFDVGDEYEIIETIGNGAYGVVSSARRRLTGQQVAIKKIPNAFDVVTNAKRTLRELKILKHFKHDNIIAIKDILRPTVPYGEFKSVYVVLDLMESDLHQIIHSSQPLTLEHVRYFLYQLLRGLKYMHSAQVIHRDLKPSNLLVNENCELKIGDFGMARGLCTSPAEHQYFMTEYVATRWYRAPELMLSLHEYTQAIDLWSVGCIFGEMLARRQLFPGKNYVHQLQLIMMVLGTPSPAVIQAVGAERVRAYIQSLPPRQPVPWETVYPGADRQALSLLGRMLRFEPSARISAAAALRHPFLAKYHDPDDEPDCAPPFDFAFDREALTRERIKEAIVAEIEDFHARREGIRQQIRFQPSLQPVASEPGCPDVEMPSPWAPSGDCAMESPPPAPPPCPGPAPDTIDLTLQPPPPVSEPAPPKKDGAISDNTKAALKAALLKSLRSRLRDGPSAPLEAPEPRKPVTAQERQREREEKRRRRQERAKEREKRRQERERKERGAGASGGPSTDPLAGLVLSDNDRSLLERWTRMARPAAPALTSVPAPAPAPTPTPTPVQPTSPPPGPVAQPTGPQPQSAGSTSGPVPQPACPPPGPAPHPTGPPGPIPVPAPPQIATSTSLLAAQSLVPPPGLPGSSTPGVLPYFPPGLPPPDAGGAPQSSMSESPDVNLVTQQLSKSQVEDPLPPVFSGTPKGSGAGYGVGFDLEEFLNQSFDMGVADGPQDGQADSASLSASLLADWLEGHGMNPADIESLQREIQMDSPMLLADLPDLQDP
Experiment [15] can be described thus: MELAS cybrid and Rieske KO viability enhancers – cell-based, MELAS cybrids, Rieske KO mouse fibroblasts, CellTiter-Glo, primary screen (AID 1508586;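 active = mean z-score across replicates of 1.96 or higher in either the MELAS or the Rieske mutant cell line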;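 note: z relative to plate mean and SD of compound and empty wells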). The following applies: low glucose.
Experiment [16] is described as follows: galactose survival enhancers in mitochondrial complex I cybrids – cell-based, galactose medium, ATP luminescence, primary screen (AID 1645843;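 active = z-score of at least 1.8 in each of two replicates, scored against plate mean and spread of sample wells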;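 note: positive z means more ATP and so rescue of galactose-driven cybrid death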). The following applies: complex I mutant cybrid cells, 72 h, stronger effect = higher value.
Where [17] appears, read: measured here: epithelial PC-3E GFP cell survival.
The mark [18] stands for this setting: measured here: mesenchymal TEM4-18 mCherry cell survival.
Setting [19] is: measured here: relative caspase fold change +Dox/-Dox.
The mark [20] stands for this setting: measured here: total cells with miR-34 induction, stronger effect = lower value.
Where [21] appears, read: measured here: total cells without miR-34 induction.
Where [22] appears, read: MELAS cybrid survival, CellTiter-Glo 48 h, stronger effect = higher value.
[23] abbreviates: Rieske KO mouse fibroblast survival, CellTiter-Glo 72 h.

Each structure is given as a SMILES string. Where “and” joins values, the source holds several entries; their conditions need not be identical. Equal values may be shown once. Calls of active or inactive are those of the source.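 Rule for the calls, unless noted: active = compounds whose cell count with miR-34 switched on is under 0.7 times the count with it off; inactive = the rest.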

We go through five molecules from PubChem BioAssay.

NAD(+) hydrolase SARM1 (Homo sapiens), sequence (Q6SZW1 whole entry, looked up, the tested form may be a part): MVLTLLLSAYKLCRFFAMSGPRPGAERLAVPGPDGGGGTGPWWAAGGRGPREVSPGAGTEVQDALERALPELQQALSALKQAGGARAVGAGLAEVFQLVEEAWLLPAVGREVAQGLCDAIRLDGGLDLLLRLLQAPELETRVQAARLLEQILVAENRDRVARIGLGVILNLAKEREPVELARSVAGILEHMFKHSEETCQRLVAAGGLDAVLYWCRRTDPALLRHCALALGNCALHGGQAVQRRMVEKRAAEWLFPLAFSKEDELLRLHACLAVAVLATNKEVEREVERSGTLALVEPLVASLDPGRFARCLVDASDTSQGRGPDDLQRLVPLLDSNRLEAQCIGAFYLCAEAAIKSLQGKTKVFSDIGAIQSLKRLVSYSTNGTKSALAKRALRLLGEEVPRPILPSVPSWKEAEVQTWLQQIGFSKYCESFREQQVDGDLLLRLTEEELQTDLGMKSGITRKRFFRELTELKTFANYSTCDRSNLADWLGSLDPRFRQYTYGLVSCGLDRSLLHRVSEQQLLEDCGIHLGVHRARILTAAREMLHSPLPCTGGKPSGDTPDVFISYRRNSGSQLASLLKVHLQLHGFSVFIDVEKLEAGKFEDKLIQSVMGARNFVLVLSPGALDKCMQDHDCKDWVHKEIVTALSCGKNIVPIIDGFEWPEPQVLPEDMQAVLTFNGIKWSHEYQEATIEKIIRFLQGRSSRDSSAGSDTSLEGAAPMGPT

Turning to `Nc1ccc([As](=O)(O)O)cc1`, the parasite load remaining in [1] was 57.3% (inactive). The viability in experiment [1] was found to be 124%. For the same molecule, the nuclear beta-catenin stimulation is 1.1% (inactive) in [2] (at 10 µM) and 0.8% in experiment [2] (stimulation, at 2 µM). Further, in [3], the insulin secretion stimulation was -1.7% (inactive). The viability decrease in experiment [4] is -4.2% (inactive). In addition, the tube area decrease in experiment [5] is -12.5% (inactive). The GLP1 secretion stimulation in experiment [6] was 0.9% (inactive). Also, the inhibition of viability in experiment [7] was 26% (inactive). Besides, the viability decrease (inhibition) in experiment [8] is 2.1% (inactive); in experiment [9], -7.6% (inactive). The red/green cell ratio (normalised) in experiment [10] was 0.96 (inactive). In addition, the normalised cell number was found to be 1.12 in [10] (setting [17]) and 1.07 in [10] (setting [18]). For the same molecule, in [11], the activity remaining is 117% (inactive). In addition, the fold change is 0.904 (inactive) in experiment [12] (stronger effect = lower value) and 4.85 in experiment [12] (setting [19]). For the same molecule, the cell count in experiment [12] (setting [20]) is 12200; in experiment [12] (setting [21]) it was 13500. Besides, in experiment [13], the remaining NAD is 10 nM (inactive). Also, the luciferase signal in experiment [14] was 48 AU (inactive).
Turning to `Oc1cc(Cl)ccc1Oc1ccc(Cl)cc1Cl`, the parasite load remaining in [1] is -1.97% (inactive) and 16.2% (inactive). Further, the viability in [1] was 75.8% and 88.8%. The nuclear beta-catenin stimulation in experiment [2] (at 10 µM) was 1.1% (inactive); in experiment [2] (stimulation, at 2 µM) it was 0.7%. In addition, in [3], the insulin secretion stimulation was 1.4% (inactive). Further, the viability decrease in experiment [4] was 48.8% (inactive). Also, the tube area decrease in experiment [5] was 104% (active). Further, the GLP1 secretion stimulation in [6] was 26.8% (active). For the same molecule, the inhibition of viability in experiment [7] is 95% (active). The viability decrease (inhibition) in experiment [8] was 112% (active); in experiment [9], 51.4% (active). In addition, the red/green cell ratio (normalised) in experiment [10] is 0.82 (inactive). Further, the values for the normalised cell number in experiment [10] (setting [17]) and in experiment [10] (setting [18]) were 1.03 and 0.84, respectively. In addition, the activity remaining in experiment [11] was 106% (inactive). The fold change in experiment [12] (stronger effect = lower value) was 1.03 (inactive) and 0.888 (inactive); in experiment [12] (setting [19]) it was 2.38 and 7.01. The cell count was 7170 and 12100 in experiment [12] (setting [20]); 6950 and 13600 in experiment [12] (setting [21]). The z-score in [15] (setting [22]) was -0.777 (inactive); in experiment [15] (setting [23]) it was -0.145; in [16], -1.48 (inactive). For the same molecule, the remaining NAD in [13] was 10 nM (inactive). Besides, the luciferase signal in [14] is 48 AU (inactive).
`NC1=NC(=O)C(c2ccccc2)O1` (stereo not drawn): in experiment [1], the parasite load remaining is 109% (inactive). Further, the viability in [1] came to 79.6%. Also, the nuclear beta-catenin stimulation in experiment [2] (at 10 µM) was 1% (inactive); in [2] (stimulation, at 2 µM), 0.5%. Also, the insulin secretion stimulation in experiment [3] is -0.9% (inactive). In experiment [4], the viability decrease was -2.4% (inactive). Also, the tube area decrease in [5] was 1.1% (inactive). The GLP1 secretion stimulation in experiment [6] was 3.5% (inactive). Further, the inhibition of viability in experiment [7] was -21.1% (inactive). Further, the figures for the viability decrease (inhibition) in [8] and in experiment [9] were 36.7% (inactive) and -5.1% (inactive), respectively. Further, the fold change was 0.967 (inactive) in experiment [12] (stronger effect = lower value) and 2.22 in [12] (setting [19]). Moreover, the cell count in [12] (setting [20]) came out at 9620; in [12] (setting [21]), 9950. In [16], the z-score was 0.395 (inactive).
Turning to `CN1[C@@H]2CC[C@H]1CC(OC(=O)c1cc(Cl)cc(Cl)c1)C2` (stereo partly drawn), the nuclear beta-catenin stimulation was 5.5% (inactive) in [2] (at 10 µM) and 3.7% in experiment [2] (stimulation, at 2 µM). Also, in experiment [3], the insulin secretion stimulation is 14.4% (inactive). Moreover, the viability decrease in experiment [4] is 59.7% (active). Besides, the tube area decrease in experiment [5] was 2.2% (inactive). Besides, the GLP1 secretion stimulation in [6] is 13.6% (inactive). Also, the inhibition of viability in experiment [7] is 87.1% (active). In addition, the viability decrease (inhibition) in [8] is 63.5% (active); in [9], 85.1% (active).
As to `CC(C)NCC(O)c1ccc(N)c(C#N)c1` (stereo not drawn), in experiment [1], the parasite load remaining was 53.9% (inactive). Further, the viability in experiment [1] is 161%. Further, the nuclear beta-catenin stimulation in [2] (at 10 µM) was -0.6% (inactive); in [2] (stimulation, at 2 µM), -0.3%. In [3], the insulin secretion stimulation was 2.6% (inactive). For the same molecule, in experiment [4], the viability decrease is 25.9% (inactive). The tube area decrease in [5] was -6.6% (inactive). Besides, the GLP1 secretion stimulation in experiment [6] was 8.5% (inactive). The inhibition of viability in experiment [7] is 12.2% (inactive). Besides, the viability decrease (inhibition) is 40% (inactive) in experiment [8] and 9.6% (inactive) in experiment [9]. Besides, the fold change in [12] (stronger effect = lower value) was 0.911 (inactive) and 0.954 (inactive) and 0.854 (inactive); in experiment [12] (setting [19]), 1.24 and 1.48 and 1.65. The cell count is 6050 and 9400 and 9430 in experiment [12] (setting [20]); 6640 and 9850 and 11000 in experiment [12] (setting [21]). Besides, the z-score was 0.636 (inactive) in [15] (setting [22]); 1.18 in [15] (setting [23]); 0.17 (inactive) and 0.505 (inactive) in experiment [16].
